Results as given in PubChem BioAssay (NCATS).
Records with an inconclusive call do not appear. The source made the active and inactive calls. Calls come from the whole dose curve; as a rule, active = well fitted inhibition curve with a large enough effect; inconclusive = small, poorly fitted or top-dose-only effect; inactive = flat fitted curve, though single readings scatter.

Key:
[1] = qHTS profiling for inhibitors of Plasmodium falciparum proliferation (AID 504749);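 note: 0% = DMSO vehicle and full inhibition = artemisinin control; nearly all actives have a fitted effect of over 60% in size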; settings: P. falciparum in erythrocytes, SYBR Green DNA, 72 h, at 28.7 µM (top of the series)
Procedure, shortened: (§1)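 Parasite proliferation within erythrocytes, 72 h exposure. Endpoint: SYBR Green I fluorescence after overnight lysis at room temperature. Controls: 0.29 uM artemisinin, DMSO.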

[2] = tested on: 3D7; assay: as above; settings: P. falciparum in erythrocytes, SYBR Green DNA, 72 h; series mostly up to 28.7 µM
Procedure, shortened: as §1

[3] = tested on: AA1029; assay: as above; settings: P. falciparum in erythrocytes, SYBR Green DNA, 72 h; series mostly up to 28.7 µM
Procedure, shortened: as §1

[4] = tested on: AS120; assay: as above; settings: P. falciparum in erythrocytes, SYBR Green DNA, 72 h; series mostly up to 28.7 µM
Procedure, shortened: as §1

[5] = tested on: ATS189; assay: as above; settings: P. falciparum in erythrocytes, SYBR Green DNA, 72 h; series mostly up to 28.7 µM
Procedure, shortened: as §1

[6] = tested on: ATS95; assay: as above; settings: P. falciparum in erythrocytes, SYBR Green DNA, 72 h; series mostly up to 28.7 µM
Procedure, shortened: as §1

[7] = tested on: C2A; assay: as above; settings: P. falciparum in erythrocytes, SYBR Green DNA, 72 h; series mostly up to 28.7 µM
Procedure, shortened: as §1

[8] = tested on: CP185; assay: as above; settings: P. falciparum in erythrocytes, SYBR Green DNA, 72 h; series mostly up to 28.7 µM
Procedure, shortened: as §1

[9] = tested on: CP191; assay: as above; settings: P. falciparum in erythrocytes, SYBR Green DNA, 72 h; series mostly up to 28.7 µM
Procedure, shortened: as §1

[10] = tested on: CP192; assay: as above; settings: P. falciparum in erythrocytes, SYBR Green DNA, 72 h; series mostly up to 28.7 µM
Procedure, shortened: as §1

[11] = tested on: CP194; assay: as above; settings: P. falciparum in erythrocytes, SYBR Green DNA, 72 h; series mostly up to 28.7 µM
Procedure, shortened: as §1

[12] = tested on: CP201; assay: as above; settings: P. falciparum in erythrocytes, SYBR Green DNA, 72 h; series mostly up to 28.7 µM
Procedure, shortened: as §1

[13] = tested on: 7G8; assay: as above; settings: P. falciparum in erythrocytes, SYBR Green DNA, 72 h; series mostly up to 28.7 µM
Procedure, shortened: as §1

CCCCCCCCOC(=O)c1ccccc1C(=O)OCCCCCCCC
inactive: activity, negative = inhibition ([1]; parasite line A) 10.9% | activity, negative = inhibition ([1]; parasite line B) -23.5% | Potency [2] | Potency [3] | Potency [4] | Potency [5] | Potency [6] | Potency [7] | Potency [8] | Potency [9] | Potency [10] | Potency [11] | Potency [12]

CCNC(C)Cc1cccc(C(F)(F)F)c1 (stereo unspecified)
inactive: activity, negative = inhibition ([1]; parasite line A) 6.39% | Potency [2] | Potency [13] | Potency [3] | Potency [4] | Potency [5] | Potency [6] | Potency [7] | Potency [8] | Potency [9] | Potency [10] | Potency [11] | Potency [12]

Clc1ccccc1Cl
inactive: activity, negative = inhibition ([1]; parasite line A) 6.5% | Potency [2] | Potency [13] | Potency [3] | Potency [4] | Potency [5] | Potency [6] | Potency [7] | Potency [8] | Potency [9] | Potency [10] | Potency [11] | Potency [12]

O=C1CN=C(c2ccccc2)c2cc(Cl)ccc2N1CC1CC1
inactive: activity, negative = inhibition ([1]; parasite line A) -5.97% | activity, negative = inhibition ([1]; parasite line B) -9.8% | Potency [3] | Potency [5] | Potency [6] | Potency [7] | Potency [8] | Potency [9] | Potency [10] | Potency [11] | Potency [12]

CC1CCC(C(C)C)C(OC(=O)c2ccccc2N)C1 (stereo unspecified)
inactive: activity, negative = inhibition ([1]; parasite line A) -17.5% | activity, negative = inhibition ([1]; parasite line B) -19.4% | Potency [2] | Potency [3] | Potency [4] | Potency [7] | Potency [8] | Potency [9] | Potency [10] | Potency [11] | Potency [12]
